Experimental data published in PubChem BioAssay (NCI).
The panel holds about 83,000 compounds, 20% with a hit somewhere; the sample as a whole holds those more often.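 Note: values are percent growth. 100 is the growth of untreated cells, values between 100 and 0 indicate rising inhibition; between -100 and 0 indicates cell death.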 Values without a mark were called inactive. Calls of active or inactive are those of the source. The calls were made as follows: active = growth percent below 10; inactive = the rest.

How the values were obtained:
Assay in all cases: NCI-60 one-dose screen, 48 h (100 = growth as untreated, 0 = no growth, -100 = all killed)
Details in all cases: 10 µM unless noted
T-47D breast = system: T-47D breast
BT-549 breast = system: BT-549 breast
MDA-MB-435 melanoma = system: MDA-MB-435 melanoma
SW-620 colon = system: SW-620 colon
MCF7 breast = system: MCF7 breast
HCT-116 colon = system: HCT-116 colon
HCC-2998 colon = system: HCC-2998 colon
KM12 colon = system: KM12 colon

Compound	growth (T-47D breast)	growth (BT-549 breast)	growth (MDA-MB-435 melanoma)	growth (SW-620 colon)	growth (MCF7 breast)	growth (HCT-116 colon)	growth (HCC-2998 colon)	growth (KM12 colon)
CN(C)C1CCC(NC2=CC(=O)C=CC2=O)CC1 (stereo unspecified)	110%	114%	114%	117%	97.9%	5.98% (active)	126%	108%
CCNCc1ccncc1	96.9%	114%	95.6%	100%	96.6%	104%	99.5%	106%
O=S(=O)(NCCCNc1nccc(-c2c(-c3ccc(F)c(O)c3)nc3sccn23)n1)c1ccc(Cl)cc1	66.1%	101%	32.5%	99.2%	77.2%	46.3%	112%	75.1%
Clc1ccc([I+]c2ccc(Cl)cc2Cl)c(Cl)c1	-44.9% (active)	7.13% (active)	82.2%	-43.4% (active)	-30.9% (active)	-37.7% (active)	58.3%	39.3%
CC(C(=O)n1cc(-c2ccccc2)c(-c2ccccc2)c1)c1ccccc1 (stereo unspecified)	93.4%	117%	104%	111%	100%	99.8%	104%	105%
COc1cc2c3c(c(=O)oc2cc1OS(=O)(=O)c1ccc(C(F)(F)F)cc1)CCCCC3	80.9%	75.4%	91.6%	102%	89.6%	66.6%	97.6%	92.1%
CCn1cc(C(=O)O)c(=O)c2cc(F)c(N3CCN(S(=O)(=O)c4ccc(OC)c(OC)c4)CC3)cc21	87.2%	105%	98.9%	113%	100%	105%	104%	96.2%
O=C1Nc2ccc(Br)cc2C1=N/C=c1\[nH]c(=O)/c(=C/c2ccc(Cl)cc2)s1	80%	99.8%	104%	104%	86.6%	87.9%	118%	107%
CC(=O)Nc1ccc2c(c1)/C(=C\C=C/c1ccc([N+](C)(C)C)cc1)c1ccccc1-2	41.4%	94.6%	96%	99%	60.4%	70.3%	114%	97.1%
O=C(CCl)NCCNc1nccc(Nc2ccc(S(=O)(=O)Nc3ccccn3)cc2)n1	9.1% (active)	-5.35% (active)	7.62% (active)	8.07% (active)	11%	-44.6% (active)	99.7%	34%
O=C(O)c1cccc([N+](=O)[O-])c1/C=C/c1ccccc1	95.2%	106%	105%	96.7%	95.5%	94.3%	103%	99.8%
Cc1ccc2c(c1)C(C)Cc1c(ncnc1-n1cnc3ccccc31)N2C (stereo unspecified)	50.3%	-1.38% (active)	-47.9% (active)	21.6%	13.5%	5.53% (active)	17.4%	13.8%
COc1ccccc1OCC(=O)Nc1sc2c(c1C(N)=O)CCC2	62.5%	85.6%	78.9%	64.5%	27.8%	63.1%	58.8%	105%
N#Cc1ccc(NC(=O)c2ccc3cccnc3c2O)cc1	27.3%	27.7%	26.2%	23.1%	15.8%	20.3%	44.6%	25.7%
CCC1CCc2nc3sc(C(=O)Nc4cccc(C)c4)c(N)c3cc2C1 (stereo unspecified)	96.9%	86.1%	-15.9% (active)	53.2%	18.7%	83.8%	100%	48.5%
COc1cc(/C=C\c2cc(OC)c(OC)c(OC)c2)cc(N/C=C\C(=O)c2c[nH]c3ccccc23)c1OC	-5.64% (active)	41.2%	29.1%	-76% (active)	4.09% (active)	-82.9% (active)	83.2%	49.2%

Compound	growth (T-47D breast)	growth (BT-549 breast)	growth (MDA-MB-435 melanoma)	growth (SW-620 colon)	growth (MCF7 breast)	growth (HCT-116 colon)	growth (HCC-2998 colon)	growth (KM12 colon)
COc1ncc(-c2ccc3ncnc(Nc4cccc(Cl)c4)c3c2)cc1NS(=O)(=O)C1CC1	-1.98% (active)	2.9% (active)	47.9%	51.1%	7.65% (active)	49.2%	59.9%	69.7%
COC1=CC(c2ccc[nH]2)=N/C1=C\c1[nH]c(C)c(C(=O)CCCCC(=O)Nc2ccccc2)c1C	63.9%	13.9%	17%	-87.8% (active)	-85.7% (active)	-100% (active)	55.6%	-3.11% (active)
COc1ccc(C(=O)/C=C/c2ccc(/C=C/c3cc(OC)c(OC)c(OC)c3)cc2)cc1	43.4%	41.6%	41%	39.3%	30.6%	17.5%	94.1%	29.2%
CC(C)C(C(=O)CCN(C)C)c1ccc(Cl)cc1 (stereo unspecified)	82.9%	90.5%	107%	108%	87.4%	79.9%	104%	104%
COC1=CC(c2ccc[nH]2)=N/C1=C\c1[nH]c(C)c(C(=O)CCCCC(=O)NCc2ccccc2)c1C	50.5%	21.5%	-20% (active)	-96.7% (active)	-100% (active)	-83.1% (active)	57.8%	-25.2% (active)
O=c1[nH]c(CN2CCN(c3ccccc3F)CC2)nc2sc3c(c12)CCC3	99.1%	98.8%	118%	105%	107%	105%	117%	106%
CC1Cc2c(N(C)C)ncnc2N(C)c2ccc(Cl)cc21 (stereo unspecified)	37.1%	24.6%	-32.2% (active)	17.9%	15.2%	16.9%	50.1%	23.6%
CC(Br)C(Br)c1cc2c(cc1Br)OCO2 (stereo unspecified)	73.7%	100%	97.9%	109%	93.9%	88.5%	96%	103%
O=C(Cc1c(F)cccc1Cl)Nc1ccc(S(=O)(=O)Nc2ncccn2)cc1	102%	90.8%	101%	102%	96.2%	102%	97.3%	111%
NC(=O)NC(=O)/C=C/C(=O)OCCCl	69%	106%	101%	102%	92.2%	104%	99.8%	110%
CCc1c(C(=O)Nc2ccc3ccccc3c2)[nH]c(C)c1C(C)=O	83.6%	112%	78.7%	99.5%	84.6%	99.5%	99.1%	84.7%
CCOc1ccc(/C=C/C=N/NC(N)=S)cc1	38.2%	57.4%	88.9%	87.2%	43.5%	70.1%	70.1%	84%
CCC(c1ccc(OC)cc1)C(CC)c1ccc(O)c(CN2CCCC2)c1 (stereo unspecified)	-33% (active)	2.58% (active)	-31.6% (active)	0.333% (active)	-44.4% (active)	35.9%	-83% (active)	27.9%
O=C(O)C(Cc1ccccc1)N1C(=O)/C(=C/C(Cl)=C/c2ccc([N+](=O)[O-])cc2)SC1=S (stereo unspecified)	1.08% (active)	-28.1% (active)	-41.7% (active)	5.12% (active)	26.1%	-59.5% (active)	3.58% (active)	14.8%
COc1ccc(C2=CC(c3ccc(Oc4ccnc5cc(Cl)ccc45)c(OC)c3)c3c(nc(OC)[nH]c3=O)N2)cc1 (stereo unspecified)	53.8%	39.5%	71.3%	50.2%	35.7%	35.8%	84.3%	65.5%
CN1CCN(c2ccc3cc(-c4nc5ccccc5[nH]4)c(=O)oc3c2)CC1	76.9%	87.7%	99.5%	107%	73.6%	81.9%	114%	90%
